Test results reported in PubChem BioAssay AID1942 (Johns Hopkins Ion Channel Center, 2009).
In all, about 2,400 compounds went through this assay and about 580 (24%) were called active.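 How the source made its calls: active means activity change at or above the mean plus 3 SD of buffer wells without dofetilide, per plate; inactive means the rest.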 Not all results are given here.

The molecules below were run against Potassium voltage-gated channel subfamily KQT member 2 (Rattus norvegicus) (UniProt O88943) (assay: rat KCNQ2 channel activation by compounds alone, confirmation, counter-screen for hERG block protector project, cell-based, CHO, FluxOR thallium flux (AID 1942;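 on activity change, less the hit threshold: normalized value minus buffer-control mean plus three SD of buffer wells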)). Conditions: CHO-KCNQ2 cells, FluxOR thallium flux fluorescence; at 10 µM; hits give high values.
Chain of Potassium voltage-gated channel subfamily KQT member 2 (Rattus norvegicus) (O88943 whole entry, looked up): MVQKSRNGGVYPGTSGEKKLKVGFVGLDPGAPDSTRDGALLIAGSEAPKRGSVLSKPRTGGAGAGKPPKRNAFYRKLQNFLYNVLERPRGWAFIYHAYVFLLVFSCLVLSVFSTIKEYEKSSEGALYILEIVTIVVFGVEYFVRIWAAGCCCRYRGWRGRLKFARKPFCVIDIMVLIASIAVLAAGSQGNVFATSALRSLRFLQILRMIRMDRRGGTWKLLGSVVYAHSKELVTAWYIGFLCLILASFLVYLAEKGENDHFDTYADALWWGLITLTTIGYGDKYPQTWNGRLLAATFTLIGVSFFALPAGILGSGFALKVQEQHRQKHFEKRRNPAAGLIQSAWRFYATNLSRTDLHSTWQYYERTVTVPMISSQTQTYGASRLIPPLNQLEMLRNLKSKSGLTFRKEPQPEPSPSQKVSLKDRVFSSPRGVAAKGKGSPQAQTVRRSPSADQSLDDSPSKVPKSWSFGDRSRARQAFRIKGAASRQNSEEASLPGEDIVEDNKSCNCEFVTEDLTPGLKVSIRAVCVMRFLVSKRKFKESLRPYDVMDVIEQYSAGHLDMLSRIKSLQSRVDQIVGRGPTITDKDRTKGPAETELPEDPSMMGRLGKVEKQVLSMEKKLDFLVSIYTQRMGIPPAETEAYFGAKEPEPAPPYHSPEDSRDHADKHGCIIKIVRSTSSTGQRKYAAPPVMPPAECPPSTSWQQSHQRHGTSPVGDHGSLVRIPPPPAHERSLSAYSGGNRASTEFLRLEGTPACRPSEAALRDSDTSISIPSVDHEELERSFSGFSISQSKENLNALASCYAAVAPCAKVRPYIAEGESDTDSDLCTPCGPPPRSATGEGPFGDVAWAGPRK

SMILES	activity change	activity change, less the hit threshold
CN(C)C(=O)O/N=C(\N)COc1ccc(C(C)(C)C)cc1		-13% (inactive)
O=c1[nH]c(=S)[nH]c(O)c1/C=C1/C=c2ccccc2=N1	-27.3% (inactive)	
O=C1NC(=S)N(c2ccc(F)cc2)C(=O)/C1=C/c1ccco1	0.7% (active)	
C=CCN1C(=O)/C(=C/c2ccc(Br)s2)C(=O)NC1=S	-20.2% (inactive)	
O=C1NC(=O)N(c2ccccc2)C(=O)/C1=C/c1ccc(Sc2ccccc2)o1	-16.9% (inactive)	
COc1cccc(OC)c1C(=O)Nc1nc(N)n(-c2ccccc2)n1		-9.7% (inactive)
O=C1NC(=O)C(=Cc2ccc(-c3cc(Cl)ccc3[N+](=O)[O-])o2)C(=O)N1	-15.8% (inactive)	
CCOC(=O)c1c(NS(=O)(=O)c2ccccc2)n(CCCOC)c2nc3ccccc3nc12		-27.8% (inactive)
O=C(O)CCC(=O)NCCC1=c2ccccc2=N/C1=C\c1c(O)n(Cc2ccc(F)cc2)c(=S)[nH]c1=O	-17.9% (inactive)	
Cc1ccccc1N1C(=O)/C(=C/c2ccco2)C(=O)NC1=S	-6.4% (inactive)	
O=C(COc1ccc(Br)cc1)N1CCN(Cc2ccc3c(c2)OCO3)CC1		-18.6% (inactive)
COc1ccc(-c2nc(CSCC(=O)N3CCC4(CC3)OCCO4)c(C)o2)cc1OC	-18.2% (inactive)	
CC/C(=C\C=C\[C@@H]1C=C[C@@H]2CCC[C@H]2[C@@H]1C(=O)c1ccc[nH]1)[C@@H]1O[C@@H]([C@@H](C)C(=O)O)CC[C@@H]1C		166% (active)
COc1ccc(OC)c(N2C(=O)/C(=C/c3ccco3)C(=O)NC2=S)c1	-13.8% (inactive)	
COc1ccc2c(c1)/C(=C/c1cnc[nH]1)C(=O)N2		0.2% (active)
O=C(Cn1ncc2c3ccccc3n(Cc3ccccc3F)c2c1=O)N1CCC2(CC1)OCCO2	37% (active)	
COc1ccc(CN2CCCC(C(=O)c3sccc3C)C2)cc1O (stereo not given)		-26.3% (inactive)
O=C1NC(=O)N(CCNc2ncc(C(F)(F)F)cc2Cl)C(=O)C1Cc1ccc(Cl)cc1 (stereo not given)	-25.6% (inactive)	
O=c1c2ccccc2[nH]c(=S)n1-c1ccc2c(c1)OCCO2		-18.7% (inactive)
N#CCCn1cc(C(=O)Nc2ccccc2Cl)c(-c2ccc(F)cc2)n1		-16.8% (inactive)
